Source: PubChem (National Center for Advancing Translational Sciences (NCATS))
Compounds with a hit are over-represented: about 7.3% of the library has one in this group of screens.
NPC1 prom act: activators of NPC1 promoter; Huh7 NPC1 promoter luciferase reporter, 24 h; actives 2.4% (n = 320,000); Potency, µM (doses to about 9.22 µM), usual class: activators; note: nearly all actives have a fitted effect of over 60% in size
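Stably transfected Huh7 (NPC1 promoter→luciferase), 1500 cells/well in Opti-MEM + 10% FBS, 2 h settle, then compound 24 h at 37 °C. Luminescence after 10 min with Amplite reagent.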
SMN2 splice up: enhancers of SMN2 splice variant expression; HEK293 SMN2-luciferase splicing reporter, luminescence, 30-36 h; Potency, µM (top dose mostly 46.1 µM), actives largely listed as activators; actives 2.8% (n = 210,000); AID 1458; note: nearly all actives have a fitted effect of over 55% in size
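HEK293 cells carry an SMN2 minigene-luciferase reporter in which exon 7 inclusion puts luciferase in frame. Cells were seeded at 2000 cells/well, attached for 10-12 hours, then exposed to compounds for 30-36 hours at 37C before ONE-Glo luminescence.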
Rab9 promoter act: activates the Rab9 promoter | Huh7 Rab9 promoter-luciferase reporter, luminescence, 24 h | Potency, µM (top dose mostly 9.22 µM), usual class: activators | actives 2.8% (n = 320,000); note: nearly all actives have a fitted effect of over 60% in size
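Rab9 promoter-driven luciferase in stably transfected Huh7 cells; 1500 cells/well rested 2 h, exposed to compound in DMSO for 24 h at 37 °C, 5% CO2. Luminescence read 10 min after adding luciferase reagent at ambient temperature.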
ELG1 genotox: inducers of genotoxicity in HEK293T ELG1-luciferase cells; HEK293T ELG1-luciferase reporter, luminescence, 16 h; Potency, µM (highest dose often 46 µM), most hits filed as activators; actives 1.3% (n = 330,000); AID 504466; note: nearly all actives have a fitted effect of over 60% in size
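Genotoxic stress is detected as increased luminescence from luciferase-tagged ELG1 in HEK293T cells, measured with ONE-Glo after a 16 hr treatment at 37 °C.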
FLuc modulator: counter-screen for miR-21 project: firefly luciferase inhibitors or activators | P08659 | purified FLuc, Km substrates, luminescence inhibition | Potency, µM (titrated, usually from 57.5 µM), actives largely listed as inhibitors | actives 6.9% (n = 360,000) | AID 588342; note: nearly all actives have a fitted effect of over 55% in size
Target sequence (P08659 whole entry, looked up): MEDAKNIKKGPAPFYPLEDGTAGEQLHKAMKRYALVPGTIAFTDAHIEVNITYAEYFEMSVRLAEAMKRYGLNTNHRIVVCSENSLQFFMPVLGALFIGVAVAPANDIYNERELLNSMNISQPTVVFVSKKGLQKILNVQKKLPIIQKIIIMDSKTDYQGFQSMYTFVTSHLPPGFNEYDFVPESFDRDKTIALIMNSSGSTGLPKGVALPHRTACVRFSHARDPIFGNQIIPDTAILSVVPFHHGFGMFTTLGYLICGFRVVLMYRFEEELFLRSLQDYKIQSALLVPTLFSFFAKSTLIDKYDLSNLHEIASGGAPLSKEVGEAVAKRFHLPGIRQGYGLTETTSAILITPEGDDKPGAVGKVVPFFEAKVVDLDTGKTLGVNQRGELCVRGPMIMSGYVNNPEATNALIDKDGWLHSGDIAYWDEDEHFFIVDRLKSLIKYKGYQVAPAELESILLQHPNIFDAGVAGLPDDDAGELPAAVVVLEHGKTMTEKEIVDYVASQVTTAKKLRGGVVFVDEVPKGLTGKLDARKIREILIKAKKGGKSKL
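Purified P. pyralis luciferase (10nM final) with 10uM D-luciferin and 10uM ATP (Km levels) in 50mM Tris acetate pH 7.5, 10mM Mg acetate, 0.01% Tween-20, 0.05% BSA; qHTS 6-point titration, ~60 µM downward; luminescence read.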
Luc counter: Kinase-Glo luciferase inhibition (counter-screen); Q27757; Kinase-Glo luciferase, ATP luminescence, 8 min; Potency, µM (series often up to 38.3 µM), actives largely listed as inhibitors; actives 0.28% (n = 200,000); AID 1379; note: nearly all actives have a fitted effect of over 60% in size
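Compound is pinned into ATP-containing buffer (10 uM ATP, imidazole pH 7.2, 7 mM MgCl2). Kinase-Glo luciferase reagent is then added. Light output is recorded following an 8-min room-temperature incubation.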
Of the large screens only hits and unclear results are named; the others gave an inactive call. Calls come from the whole dose curve; as a rule, active = well fitted curve in the direction sought with a large enough effect; inconclusive = small, poorly fitted or top-dose-only effect, or another doubt; inactive = no such curve, though single readings can be large; an effect the other way counts as inactive or inconclusive.

O=C1NC(c2ccccc2)=N/C1=C/c1ccco1	NPC1 prom act 3.5µM, SMN2 splice up 13µM, Rab9 promoter act 3.2µM, ELG1 genotox inconclusive, FLuc modulator 2.1µM, Luc counter inconclusive
CC(=O)c1cccc(NC(=O)CCCOc2ccc(C)cc2)c1	none
CCOC(=O)C1CCN(C2=NC(=O)/C(=C/c3ccc(OC)c(OC)c3)S2)CC1	FLuc modulator inconclusive (no result: SMN2 splice up, Luc counter)
COc1cccc(NC(=O)c2cccc(C(=O)Nc3cccc(OC)c3)c2)c1	none (no result: SMN2 splice up, Luc counter)
CN(C(=O)C1=CC(c2ccc3c(c2)OCO3)=NS(=O)(=O)N1C)c1ccccc1	none (no result: NPC1 prom act, SMN2 splice up, Rab9 promoter act, ELG1 genotox, Luc counter)
Cn1nc(C(=O)Nc2ccc(F)c(Cl)c2)c2c1-c1ccccc1S(=O)(=O)C2	none (no result: NPC1 prom act, SMN2 splice up, Rab9 promoter act, ELG1 genotox, Luc counter)
Cc1ccc2nc(Cc3ccc(N)cc3)oc2c1	NPC1 prom act 3.5µM, SMN2 splice up inconclusive, Rab9 promoter act 3.2µM, ELG1 genotox 12µM, FLuc modulator 13µM
CC(C)OC(=O)c1cccc(NC(=O)c2ccccc2)c1	NPC1 prom act inconclusive, SMN2 splice up inconclusive, Rab9 promoter act inconclusive, FLuc modulator 13µM
c1ccc(-c2nnc3sc(-c4ccncc4)nn23)cc1	SMN2 splice up 4.5µM
O=C(Nc1ccc(Oc2cccc3ccccc23)cc1)c1ccco1	ELG1 genotox inconclusive, FLuc modulator 24µM
CCCC(=O)Nc1ccc(-c2csc(NNC(C)=O)n2)cc1	none (no result: SMN2 splice up, Luc counter)
CCn1cc(Cl)c(C(=O)Nc2ccc3c(c2)OCCO3)n1	NPC1 prom act 3.16µM, SMN2 splice up 11.2µM, Rab9 promoter act 1.58µM, ELG1 genotox inconclusive, FLuc modulator 6.01µM
c1coc(-c2ccc3ncnc(NCc4cccs4)c3c2)c1	none (no result: SMN2 splice up, ELG1 genotox, Luc counter)
COc1cccc(-c2nnc(NC(=O)c3cccc(F)c3)o2)c1	ELG1 genotox inconclusive, FLuc modulator 17µM (no result: SMN2 splice up, Luc counter)
CCN(CC)C(=O)Cn1c(=O)n(Cc2ccc(C(=O)NCCc3ccc(OC)c(OC)c3)cc2)c(=O)c2ccccc21	none (no result: NPC1 prom act, Rab9 promoter act, ELG1 genotox, Luc counter)
O=C(NCCc1cccs1)c1ccc(Cn2c(SCc3ccccc3)nc3cccnc32)cc1	FLuc modulator 2.69µM (no result: NPC1 prom act, SMN2 splice up, Rab9 promoter act, ELG1 genotox, Luc counter)
CNC(=O)c1ccccc1NC(=O)c1c(O)c2c([nH]c1=O)CCCC2	ELG1 genotox inconclusive, FLuc modulator inconclusive
Cc1ccc(NC(=O)C(SCC(=O)O)c2ccccc2)cc1C (configuration not stated)	FLuc modulator inconclusive
Cc1cc(C)n2ncc(/C(N)=N/OC(=O)c3ccccc3F)c2n1	NPC1 prom act inconclusive, Rab9 promoter act inconclusive, ELG1 genotox inconclusive, FLuc modulator 12µM (no result: SMN2 splice up, Luc counter)
COc1cc(C(=O)NCC(=O)N/N=C/c2cccc(OC(=O)c3ccco3)c2)cc(OC)c1OC	FLuc modulator inconclusive
CCOc1ccc(C(=O)C(C)OC(=O)C2CCN(c3ccc(C(F)(F)F)cn3)CC2)cc1 (configuration not stated)	ELG1 genotox 18.3µM (no result: SMN2 splice up, Luc counter)
CCC(=O)NNc1ncnc2c1cnn2-c1ccccc1	none
CCCCC(=O)N/N=C/c1sccc1C	none
Cc1ccc(/C=N/NC(=O)c2cc3c(ccc4ccccc43)o2)o1	FLuc modulator inconclusive (no result: SMN2 splice up, Luc counter)
O=C(CSc1nc2ccccc2s1)c1ccc(O)cc1O	NPC1 prom act inconclusive, FLuc modulator 13.5µM (no result: SMN2 splice up, Luc counter)
CC(Sc1ncnc2c1cnn2-c1ccccc1)C(=O)NCC1CCCO1 (configuration not stated)	FLuc modulator inconclusive (no result: SMN2 splice up, Luc counter)
Cc1ccnc(NC(=O)c2sc3cc(Cl)ccc3c2Cl)c1	NPC1 prom act 0.13µM, SMN2 splice up 6.3µM, Rab9 promoter act 0.63µM, ELG1 genotox 2.9µM, FLuc modulator 0.6µM
CCOc1ccc(NC(=O)Nc2cccnc2)cc1	NPC1 prom act inconclusive, Rab9 promoter act 3.5µM, ELG1 genotox inconclusive, FLuc modulator 7.6µM (no result: SMN2 splice up, Luc counter)
CC(C)=CCN1CCN(Cc2cnc(C)s2)CC1CCO (configuration not stated)	NPC1 prom act 1.6µM, Rab9 promoter act 0.79µM, ELG1 genotox inconclusive, FLuc modulator 6.7µM (no result: SMN2 splice up)
Cc1ccccc1/C=N/NC(=O)c1sccc1C	NPC1 prom act inconclusive, SMN2 splice up 10µM, Rab9 promoter act 2.24µM, ELG1 genotox 18.4µM, FLuc modulator 1.51µM, Luc counter 12.6µM
